Of roughly 7,900 targets only a part is listed; those with a hit were picked by preference. About 0.6% of all pairs of compound and target were hits. Unmarked numbers belong to inactive results.

Chain of UniProt Q9H5K3 (Q9H5K3 whole entry, looked up): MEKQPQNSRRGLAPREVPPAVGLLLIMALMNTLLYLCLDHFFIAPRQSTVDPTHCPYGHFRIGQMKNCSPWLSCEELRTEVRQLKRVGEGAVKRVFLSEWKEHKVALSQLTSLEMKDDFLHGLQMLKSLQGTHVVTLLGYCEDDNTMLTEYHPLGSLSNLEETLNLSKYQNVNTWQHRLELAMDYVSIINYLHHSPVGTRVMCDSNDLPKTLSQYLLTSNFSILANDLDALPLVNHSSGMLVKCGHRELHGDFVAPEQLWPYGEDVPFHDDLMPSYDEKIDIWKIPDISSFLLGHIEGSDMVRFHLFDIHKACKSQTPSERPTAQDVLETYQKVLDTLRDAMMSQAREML
Chain of UniProt P13861 (P13861 whole entry, looked up): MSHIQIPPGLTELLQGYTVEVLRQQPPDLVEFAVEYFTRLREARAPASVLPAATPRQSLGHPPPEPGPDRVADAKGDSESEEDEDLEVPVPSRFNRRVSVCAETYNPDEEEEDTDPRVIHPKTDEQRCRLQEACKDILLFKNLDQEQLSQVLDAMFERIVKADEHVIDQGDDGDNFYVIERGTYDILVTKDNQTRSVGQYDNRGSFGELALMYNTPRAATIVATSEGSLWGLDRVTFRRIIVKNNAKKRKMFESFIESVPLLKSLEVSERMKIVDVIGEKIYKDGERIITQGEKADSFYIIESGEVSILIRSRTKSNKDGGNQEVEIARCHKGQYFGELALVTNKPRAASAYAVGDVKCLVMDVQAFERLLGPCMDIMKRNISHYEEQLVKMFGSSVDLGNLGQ
Chain of UniProt Q86UU1 (Q86UU1 whole entry, looked up): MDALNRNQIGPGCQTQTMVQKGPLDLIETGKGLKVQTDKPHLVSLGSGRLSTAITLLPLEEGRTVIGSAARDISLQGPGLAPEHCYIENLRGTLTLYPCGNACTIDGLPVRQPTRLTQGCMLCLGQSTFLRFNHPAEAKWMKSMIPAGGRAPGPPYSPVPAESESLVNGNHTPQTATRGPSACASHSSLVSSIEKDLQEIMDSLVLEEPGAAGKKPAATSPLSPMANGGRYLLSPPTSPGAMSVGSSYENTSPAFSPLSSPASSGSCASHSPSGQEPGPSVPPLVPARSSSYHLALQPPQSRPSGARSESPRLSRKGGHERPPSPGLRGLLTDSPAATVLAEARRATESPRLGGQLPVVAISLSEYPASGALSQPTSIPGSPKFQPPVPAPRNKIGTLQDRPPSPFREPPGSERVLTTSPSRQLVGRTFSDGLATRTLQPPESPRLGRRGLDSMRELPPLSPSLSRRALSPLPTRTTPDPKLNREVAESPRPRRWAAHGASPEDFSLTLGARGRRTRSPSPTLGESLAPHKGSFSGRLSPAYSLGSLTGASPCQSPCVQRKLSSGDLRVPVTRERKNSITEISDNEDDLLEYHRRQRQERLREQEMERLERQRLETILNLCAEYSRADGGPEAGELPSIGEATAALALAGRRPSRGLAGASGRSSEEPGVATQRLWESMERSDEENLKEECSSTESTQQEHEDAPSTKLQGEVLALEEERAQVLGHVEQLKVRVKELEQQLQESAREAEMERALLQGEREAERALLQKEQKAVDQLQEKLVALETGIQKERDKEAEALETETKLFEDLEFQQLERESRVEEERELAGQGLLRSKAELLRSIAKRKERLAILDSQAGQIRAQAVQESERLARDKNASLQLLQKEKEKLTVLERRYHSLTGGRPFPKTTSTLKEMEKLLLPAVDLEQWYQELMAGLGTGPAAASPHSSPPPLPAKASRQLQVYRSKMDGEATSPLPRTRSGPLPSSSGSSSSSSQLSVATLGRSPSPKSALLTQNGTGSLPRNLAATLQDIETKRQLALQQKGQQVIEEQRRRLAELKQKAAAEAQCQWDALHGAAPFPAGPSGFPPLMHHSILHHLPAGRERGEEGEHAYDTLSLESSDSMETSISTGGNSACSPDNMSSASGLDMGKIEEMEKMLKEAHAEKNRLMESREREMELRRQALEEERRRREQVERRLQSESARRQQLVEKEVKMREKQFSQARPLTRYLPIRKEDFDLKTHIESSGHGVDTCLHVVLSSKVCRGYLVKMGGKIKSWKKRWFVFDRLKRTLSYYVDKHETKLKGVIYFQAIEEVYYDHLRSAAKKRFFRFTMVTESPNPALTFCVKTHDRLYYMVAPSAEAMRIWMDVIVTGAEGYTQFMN
Chain of UniProt Q9P2B2 (Q9P2B2 whole entry, looked up): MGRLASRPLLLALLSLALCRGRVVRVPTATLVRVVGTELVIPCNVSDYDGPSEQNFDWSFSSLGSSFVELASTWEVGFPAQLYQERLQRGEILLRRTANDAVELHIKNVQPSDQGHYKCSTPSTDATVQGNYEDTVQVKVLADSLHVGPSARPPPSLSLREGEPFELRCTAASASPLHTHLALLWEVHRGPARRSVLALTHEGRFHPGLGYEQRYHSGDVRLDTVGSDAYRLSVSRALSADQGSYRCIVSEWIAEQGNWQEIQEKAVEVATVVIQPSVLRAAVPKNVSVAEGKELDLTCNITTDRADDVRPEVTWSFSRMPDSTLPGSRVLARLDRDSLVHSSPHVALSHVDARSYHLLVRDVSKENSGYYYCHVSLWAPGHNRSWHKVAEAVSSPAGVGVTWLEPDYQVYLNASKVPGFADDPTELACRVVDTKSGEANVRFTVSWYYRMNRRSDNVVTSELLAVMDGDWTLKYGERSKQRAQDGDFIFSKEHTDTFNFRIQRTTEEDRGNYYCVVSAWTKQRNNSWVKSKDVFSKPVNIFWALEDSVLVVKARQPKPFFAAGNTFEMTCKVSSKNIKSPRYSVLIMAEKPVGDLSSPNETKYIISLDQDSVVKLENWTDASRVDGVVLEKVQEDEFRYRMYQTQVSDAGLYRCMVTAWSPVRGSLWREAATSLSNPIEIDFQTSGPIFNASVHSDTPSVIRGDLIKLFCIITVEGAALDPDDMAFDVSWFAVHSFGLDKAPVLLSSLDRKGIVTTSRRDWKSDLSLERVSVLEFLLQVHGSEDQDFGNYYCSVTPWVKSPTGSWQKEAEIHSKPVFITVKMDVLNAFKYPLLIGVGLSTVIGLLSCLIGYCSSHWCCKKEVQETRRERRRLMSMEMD
Chain of UniProt O60678 (O60678 whole entry, looked up): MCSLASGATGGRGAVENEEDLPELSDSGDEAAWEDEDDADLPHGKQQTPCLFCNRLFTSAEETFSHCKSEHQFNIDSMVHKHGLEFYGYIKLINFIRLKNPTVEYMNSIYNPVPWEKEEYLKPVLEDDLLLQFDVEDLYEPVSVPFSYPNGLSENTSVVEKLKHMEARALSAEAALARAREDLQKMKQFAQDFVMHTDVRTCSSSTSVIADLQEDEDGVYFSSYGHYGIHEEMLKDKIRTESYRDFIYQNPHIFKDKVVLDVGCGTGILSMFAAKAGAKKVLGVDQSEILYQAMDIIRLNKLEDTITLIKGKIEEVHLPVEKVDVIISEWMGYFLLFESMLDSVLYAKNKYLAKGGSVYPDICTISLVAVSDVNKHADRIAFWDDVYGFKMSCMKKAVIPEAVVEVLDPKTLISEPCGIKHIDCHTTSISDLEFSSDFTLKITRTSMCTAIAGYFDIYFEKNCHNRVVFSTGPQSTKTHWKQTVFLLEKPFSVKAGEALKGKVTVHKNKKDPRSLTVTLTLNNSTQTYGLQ
Chain of UniProt Q6EEV4 (Q6EEV4 whole entry, looked up): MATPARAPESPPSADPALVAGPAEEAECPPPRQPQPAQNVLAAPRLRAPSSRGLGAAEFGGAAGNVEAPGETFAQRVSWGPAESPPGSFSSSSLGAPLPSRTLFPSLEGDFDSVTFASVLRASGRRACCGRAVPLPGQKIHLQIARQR
Chain of UniProt Q12974 (Q12974 whole entry, looked up): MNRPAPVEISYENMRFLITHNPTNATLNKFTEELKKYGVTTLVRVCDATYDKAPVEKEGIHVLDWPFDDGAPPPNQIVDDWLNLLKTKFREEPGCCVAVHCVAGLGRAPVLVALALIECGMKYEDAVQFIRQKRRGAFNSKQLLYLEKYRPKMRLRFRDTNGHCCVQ
Chain of UniProt P28065 (P28065 whole entry, looked up): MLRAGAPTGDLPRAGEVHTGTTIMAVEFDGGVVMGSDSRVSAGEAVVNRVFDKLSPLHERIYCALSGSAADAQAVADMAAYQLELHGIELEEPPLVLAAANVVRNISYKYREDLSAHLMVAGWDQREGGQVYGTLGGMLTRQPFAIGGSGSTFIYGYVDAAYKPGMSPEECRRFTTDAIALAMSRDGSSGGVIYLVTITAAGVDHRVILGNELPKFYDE
Chain of UniProt P41247 (P41247 whole entry, looked up): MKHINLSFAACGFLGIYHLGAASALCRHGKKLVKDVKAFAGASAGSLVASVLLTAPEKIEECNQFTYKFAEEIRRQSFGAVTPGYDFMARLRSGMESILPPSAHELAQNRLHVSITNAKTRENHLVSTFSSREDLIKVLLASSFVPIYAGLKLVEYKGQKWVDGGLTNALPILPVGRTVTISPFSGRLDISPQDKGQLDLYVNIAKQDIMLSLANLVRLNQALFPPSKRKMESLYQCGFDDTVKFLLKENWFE
Chain of UniProt Q15173 (Q15173 whole entry, looked up): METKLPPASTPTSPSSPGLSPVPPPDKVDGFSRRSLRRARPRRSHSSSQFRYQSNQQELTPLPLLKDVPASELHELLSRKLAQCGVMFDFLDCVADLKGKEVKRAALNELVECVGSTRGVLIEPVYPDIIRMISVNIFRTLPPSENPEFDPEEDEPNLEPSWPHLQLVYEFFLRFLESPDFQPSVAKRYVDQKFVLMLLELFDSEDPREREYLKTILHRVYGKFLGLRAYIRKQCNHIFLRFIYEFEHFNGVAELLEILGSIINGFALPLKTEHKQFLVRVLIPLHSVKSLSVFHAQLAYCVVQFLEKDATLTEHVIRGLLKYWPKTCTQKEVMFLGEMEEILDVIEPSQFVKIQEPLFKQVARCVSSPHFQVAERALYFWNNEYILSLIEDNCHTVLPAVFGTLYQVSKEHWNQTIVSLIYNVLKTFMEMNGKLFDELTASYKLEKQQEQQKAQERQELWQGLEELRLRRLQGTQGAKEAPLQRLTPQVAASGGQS
Chain of UniProt Q15121 (Q15121 whole entry, looked up): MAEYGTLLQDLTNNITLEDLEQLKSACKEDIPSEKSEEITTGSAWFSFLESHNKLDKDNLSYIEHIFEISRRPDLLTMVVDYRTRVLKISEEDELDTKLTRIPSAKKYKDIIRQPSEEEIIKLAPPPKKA

Compound in the experiment: COC(=O)[C@H](CCSC)NC(=O)C1=C(C=C(C=C1)NC[C@H](CS)N)C2=CC=CC=C2
The experiment can be described thus: log2 fold change, soluble protein after heating vs DMSO (PISA); higher = thermal stabilisation; K562 cells, 10 uM, 30 min; active = over 0.2 and 3.5 SD of the protein, either way, in both replicates (recomputed). In a few lines:
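K562 cells at 2×10^6 cells/mL were exposed to 10 μM compound for 30 min, then aliquots were heated for 3 min across 48°C-58°C, pooled, and extracted in PBS containing 0.5% NP-40 at 4°C. The supernatant after 21,000xg for 90 min was taken as soluble protein and measured by TMTpro 16plex LC-MS/MS with channel sums equalised. Thermal stability is reported relative to control samples, with values from duplicates. Fold changes are given on a log2 scale.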
Turning to PKM isoform 2 (UniProt P14618), the log2 fold change is -0.081. Then PDIK1L (UniProt Q8N165), with -0.115; and POLR2C (UniProt P19387), with -0.045. As to PSD3 (UniProt Q9NYI0), the log2 fold change was -0.019. Regarding PPP2R5A (UniProt Q15172), the log2 fold change was -0.03. Under POMK (UniProt Q9H5K3) stands -0.056; under PRKAG1 isoform 3 (UniProt P54619), -0.014; under PSMB9 (UniProt P28065), 0.094. PTGFRN (UniProt Q9P2B2): the log2 fold change is 0.053. Then PGK2 (UniProt P07205), with 0.038; and PIGH (UniProt Q14442), with -0.001; and PTP4A2 (UniProt Q12974), with 0.117.

For the target PPP2R5B (UniProt Q15173), the log2 fold change was -0.135.

With PLIN2 (UniProt Q99541), the log2 fold change was 0.047. Under PCNX1 (UniProt Q96RV3) stands -0.039; under PNPLA4 (UniProt P41247), -0.011.

For POGZ (UniProt Q7Z3K3), the log2 fold change is -0.043. Then PRMT3 (UniProt O60678), with -0.064; and PEX16 isoform 2 (UniProt Q9Y5Y5), with 0.05; and PIK3CD (UniProt O00329), with -0.062.

With PPP1R12C (UniProt Q9BZL4), the log2 fold change was 0.035. Then POLR2M (UniProt Q6EEV4), with 0.026.

PSMB4 (UniProt P28070): the log2 fold change is 0.006.

As for PDPK1 (UniProt O15530), the log2 fold change is 0. Then POLR2E (UniProt P19388), with -0.081; and PRMT8 (UniProt Q9NR22), with -0.122.

For PRKAR2A (UniProt P13861), the log2 fold change was -0.015.

Take PATL1 (UniProt Q86TB9): the log2 fold change was -0.066.

With PARP1 (UniProt P09874), the log2 fold change was -0.04. Consider PHLDB1 isoform 2 (UniProt Q86UU1), for which the log2 fold change was -0.001.

Take QRICH1 (UniProt Q2TAL8): the log2 fold change is 0.169.

Take PEA15 isoform 2 (UniProt Q15121): the log2 fold change was 0.034.

For the origin of these results see the supplement of paper PMC10849652.
